The test is described as follows: small-molecule binders of probe aLefty1, primary screen, biochemical, small-molecule microarray, 635/667 nm fluorescence (AID 1153).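 Further: score merges spot fluorescence with signal-to-noise ratio from the scanned slide images.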 Particulars: higher = more signal.
In the case of `CC(C)Cc1ccc(CN2CC[C@@H](NC(=O)Nc3ccccc3)C2)cc1`, the composite z-score is -0.191. In turn, `CC(C)C[C@@H]1NC(=O)[C@@H]2C[C@H](C(=O)NCCCCN(C)C)[C@H](c3cccc(OCCO)c3)N2C1=O` displayed a composite z-score of 0.0945.

`CC1CC/C=C\[C@H]2OC34C=CCN(C(C)C)C(=O)[C@H]3N(CCCCCCO)C(=O)[C@@H]4C2C(=O)O1` (stereo not given in full) yielded a composite z-score of -0.45. Compound `COc1ccc(CCNC(=O)[C@@]2(Sc3ccc(C)cc3)CC(=O)N(C3Cc4ccccc4C3)[C@@H]2c2ccc(CO)cc2)cc1` showed a composite z-score of 0.366. `COc1ccc(-c2nc(-c3ccccc3)c3c(c2C)CO[Si]3(C(C)C)C(C)C)cn1` showed a composite z-score of 0.0816.

`CCCC[C@@H]1C[C@H]1[C@@H](NC(=O)c1cccs1)c1ccc(C(F)(F)F)cc1` gave a composite z-score of 0.101. For the compound `CN1C(=O)C2C=CC(C(O)c3ccc(F)cc3)N(Nc3ccccc3)C2C1=O` (stereo not given), the composite z-score stood at 0.0711. Turning to `OCC1CC(c2ccccc2)=NO1` (stereo not given), the composite z-score turned out to be 0.0278. For the compound `COC1OC[C@]2(C)[C@H]3C4=C(CN2C(=O)OC(C)(C)C)[C@H](C)C(CO)C(CO)C4CC[C@@H]13` (stereo not given in full), the composite z-score is 1.13. The compound `NCCCCCCNC(=O)[C@@H]1C[C@@H]2C(=O)N[C@@H](CCCCN)C(=O)N2[C@@H]1c1cccc(OCCO)c1` registered a composite z-score of 0.784. Compound `CCOC(=O)C1=C[C@@H](c2ccccc2)N(S(=O)(=O)c2ccc(C)cc2)[C@H]1c1ccccc1Cl` gave a composite z-score of 0.138.

`CCOc1cc(C(O)C2C=CC3C(=O)N(c4ccccc4)C(=O)C3N2Nc2ccc(C#N)cc2)ccc1O` (stereo not given) yielded a composite z-score of 0.302. In turn, `CCCCCCCCCCC(O)C1C=CC2C(=O)N(C)C(=O)C2N1NC(=O)OC(C)(C)C` (stereo not given) displayed a composite z-score of -0.239. To `NCCCCCNC(=O)[C@@H]1C[C@@H]2C(=O)NCC(=O)N2[C@@H]1c1cccc(OCCO)c1` belongs 0.165. `[N-]=[N+]=NCc1ccccc1[C@H]1OC(c2ccc(OCCCO)cc2)=N[C@@]1(CCS(=O)(=O)c1ccccc1)C(=O)N1CCCCC1` gave a composite z-score of 0.666. `CCOC(=O)C[C@H]1[C@H](OC(=O)c2ccccc2-c2ccccc2)[C@@H](NC(=O)c2ccc(-c3ccccc3)cc2)c2cc(OCCCO)ccc2N1C(=O)c1ccc2ccccc2n1`: the composite z-score was -0.28. For `CCCCCCc1nc(C2CC2)cc2c1[Si](C(C)C)(C(C)C)OC2` the value was -0.0559; for `O=C1C[C@@](C(=O)NCCN2CCOCC2)(c2ccc([N+](=O)[O-])cc2)[C@@H](c2ccc(CO)cc2I)N1C1CCCCC1`, 0.0688. `COC(=O)[C@@]1(Cc2ccc(OC)cc2)[C@H]2c3cc(C(=O)N4CCCC4)n(Cc4c(-c5ccccc5)noc4C)c3C[C@H]2CN1C(=O)c1ccccc1` registered a composite z-score of 0.956. With `CC(C)(C)N1CC=CC23O[C@@H]4C=CCCOC(=O)C4[C@H]2C(=O)N(CCO)[C@@H]3C1=O` (stereo not given in full), the composite z-score was -0.0823. For `O=C1O[C@@H](c2ccccc2)[C@@H](c2ccccc2)N2[C@@H](c3ccccc3OCCO)[C@]3(C(=O)Nc4ccc(C#CCCO)cc43)[C@@H](C(=O)N3CCCCCCC3)[C@H]12` the value was 3.18; for `CO[C@]12C=C(Br)[C@@H](C[C@@H]1c1cccc(C)c1)[C@@]1(CO1)C2=O`, -0.0035. With `O=C1C2C=CC(C(O)c3ccccc3)N(Nc3ccccc3F)C2C(=O)N1c1ccccc1` (stereo not given), the composite z-score was found to be 0.002. To `CC[C@H]1C2=C3C(CC[C@H]4C(OCc5ccc(F)cc5C(F)(F)F)OC[C@](C)([C@@H]34)N(C(=O)OC(C)(C)C)C2)C(COC)C1COC` (stereo not given in full) belongs 0.409; to `Cc1ccc(S[C@]2(C(=O)O)CC(=O)N(C3Cc4ccccc4C3)[C@@H]2c2ccc(CO)cc2)cc1`, 0.212; to `COc1ccc(NC(=O)O[C@H]2[C@H](OC(=O)Nc3ccccc3)[C@@H](OC(=O)Nc3ccccc3)[C@@H](OC)O[C@@H]2CO)cc1`, 0.113.

Take `CCCC[C@@H]1C[C@H]1[C@@H](NC(=O)Cc1ccccc1)c1ccc(-c2ccccc2)cc1`: the composite z-score amounted to 0.369. For `N#Cc1ccc(NN2C(C(O)c3ccc(F)cc3)C=CC3C(=O)N(c4ccccc4)C(=O)C32)cc1` (stereo not given) the value was 1.03; for `[N-]=[N+]=NCc1ccccc1C[C@]1(C(N)=O)N=C(c2ccc(OCCCO)cc2)O[C@H]1c1ccccc1`, -0.227; for `COCCCNC(=O)[C@@]1(Cc2ccccc2N=[N+]=[N-])N=C(c2ccc(OCCCO)cc2)O[C@H]1c1ccccc1`, 0.535.

In the case of `CN(C)CCCNC(=O)[C@@H]1c2ccccc2C(=O)N(Cc2ccccc2Cl)[C@H]1c1ccc(CO)cc1`, the composite z-score came to 0.022.

`C=C(/C(=C/C[C@H](OC(=O)c1ccncc1)c1ccc(CO)o1)c1cc(C(=O)OC)ccc1OC)C(C)C`: the composite z-score was 0.0187. As to `C=CCC(OC(C)=O)[C@@H]1[C@@H](N(Cc2ccc(-c3cccc(C(F)(F)F)c3)o2)C(=O)c2ccc(-c3ccccc3)cc2)c2cc(OCCCO)ccc2N1C(=O)c1ccc2ccccc2n1` (stereo not given in full), the composite z-score was -0.0501.

Compound `CCCCN1CC=CC23O[C@@H]4/C=C\CCC(C)OC(=O)C4[C@H]2C(=O)N(C(CO)C(C)C)[C@@H]3C1=O` (stereo not given in full) returned a composite z-score of 0.13. `[N-]=[N+]=Nc1ccccc1[C@H]1OC(c2ccc(OCCCO)cc2)=N[C@@]1(Cc1ccccc1)C(=O)N1CCCCC1`: the composite z-score turned out to be 0.51.

Values taken from PubChem BioAssay.
